# PubChem BioAssay
# Results filed as inconclusive are left out. Activity calls are given as the source filed them.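 The calls were made as follows, unless noted: active = normalized viability below 100% at a tested concentration; inactive = the rest.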
# What was measured:
# [1] = growth inhibition of DIPG glioma cells, dose response, cell-based, SU-DIPG-IV, MIPE4.0, CellTiter-Glo, qHTS (AID 1347063; cut-off not given, nearly all actives have AC50 up to about 30 µM;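 also: compound exposure lasted 48 hours before the viability readout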); conditions: SU-DIPG-IV viability, CellTiter-Glo ATP luminescence
# [2] = viability loss in pontine glioma line – cell-based, SU-DIPG-XXV, MIPE5.0, CellTiter-Glo, qHTS, dose response (AID 1347065; cut-off not given, nearly all actives have AC50 up to about 26 µM;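 also: cells exposed to compound for 48 hours before ATP readout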); conditions: CellTiter-Glo ATP luminescence
# [3] = SU-DIPG-VI glioma cell viability, MIPE4.0 library, CellTiter-Glo luminescence, qHTS (AID 1347066; cut-off not given, nearly all actives have AC50 up to about 30 µM;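 also: cells exposed to compound for 48 hours before readout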); conditions: CellTiter-Glo ATP luminescence
# [4] = JHH-DIPG-1 glioma cell viability, MIPE5.0 library, CellTiter-Glo luminescence, qHTS (AID 1347067; cut-off not given, nearly all actives have AC50 up to about 26 µM;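 also: cells exposed to compound for 48 hours before readout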); conditions: JHH-DIPG-1 glioma viability, CellTiter-Glo ATP luminescence
# [5] = sensitizers of A549 cells to miR-34 induction, primary screen, imaging, A549 dox-inducible miR-34, nuclei and caspase counts (AID 1347080;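 active = compounds whose cell count with miR-34 switched on is under 0.7 times the count with it off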); conditions: A549 miR-34 inducible, Hoechst nuclei count, 48 h
# [6] = survival rescue of mitochondrial mutant cells in low glucose, primary screen, MELAS cybrids, Rieske KO mouse fibroblasts, CellTiter-Glo (AID 1508586;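 active = mean z-score across replicates of 1.96 or higher in either the MELAS or the Rieske mutant cell line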;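 also: z relative to plate mean and SD of compound and empty wells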)
# [7] = ovarian cancer cell viability with rucaparib, profiling panel, oncology-focused library, rucaparib conditional (AID 1508598); conditions: patient-derived ovarian cancer cells, CellTiter-Glo viability, 144 h, stronger effect = lower value
# [8] = SU-DIPG-XXV glioma cell viability, MIPE5.0 library, qHTS (AID 1347068; cut-off not given, nearly all actives have IC50 up to about 30 µM;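 as to IC50: cells exposed to compound for 48 hours before viability readout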)
# [9] = growth inhibition of DIPG glioma cells, dose response, cell-based, SU-DIPG-XIII, MIPE5.0, CellTiter-Glo, qHTS (AID 1347064; cut-off not given, nearly all actives have AC50 up to about 23 µM;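 as to AC50: cells exposed to compound for 48 hours before the viability read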); conditions: SU-DIPG-XIII viability, CellTiter-Glo ATP luminescence
# [10] = modifiers of HSF1 nuclear foci, imaging, Selleck Cancer Library (AID 1347162; in the data active = plate-normalised HSF1 focus index below about 0.46); conditions: human cells, at 10 µM; SSMD: measured here: HSF1 foci SSMD mean; cell count: measured here: cell number; plate-normalised HSF1 focus index: stronger effect = lower value
# [11] = target: NAD(+) hydrolase SARM1 (Homo sapiens) (UniProt Q6SZW1); assay: SARM1 TIR NADase inhibitors, cell lysate, NAD-Glo luminescence (AID 1508614;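 active = compound whose remaining NAD level is above about 45 nM, limit read from the data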;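 also: higher remaining NAD means stronger inhibition of SARM1 NADase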); conditions: SAM-TIR HEK293T lysate NADase, at 1 µM, stronger effect = higher value
# Sequence of NAD(+) hydrolase SARM1 (Homo sapiens) (Q6SZW1 whole entry, looked up): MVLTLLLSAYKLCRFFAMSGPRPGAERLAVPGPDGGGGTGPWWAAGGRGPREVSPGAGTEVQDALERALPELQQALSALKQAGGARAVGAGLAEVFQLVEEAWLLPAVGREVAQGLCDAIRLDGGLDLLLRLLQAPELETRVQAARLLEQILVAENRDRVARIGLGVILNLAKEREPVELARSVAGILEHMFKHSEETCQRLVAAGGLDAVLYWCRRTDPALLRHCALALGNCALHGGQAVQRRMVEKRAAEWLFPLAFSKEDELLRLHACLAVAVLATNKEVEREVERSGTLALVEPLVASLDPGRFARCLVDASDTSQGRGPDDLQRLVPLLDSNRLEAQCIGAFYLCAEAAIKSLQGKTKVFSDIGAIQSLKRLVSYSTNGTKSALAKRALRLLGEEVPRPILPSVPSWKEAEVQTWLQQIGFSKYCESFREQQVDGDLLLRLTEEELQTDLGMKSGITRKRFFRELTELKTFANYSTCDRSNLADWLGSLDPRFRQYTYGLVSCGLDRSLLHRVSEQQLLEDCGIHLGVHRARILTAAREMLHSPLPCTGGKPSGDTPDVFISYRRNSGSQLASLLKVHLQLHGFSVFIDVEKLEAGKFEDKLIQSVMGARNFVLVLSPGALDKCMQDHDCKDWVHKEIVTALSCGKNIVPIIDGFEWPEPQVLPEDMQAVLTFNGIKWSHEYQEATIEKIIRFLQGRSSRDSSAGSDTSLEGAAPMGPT
# [12] = liver-stage malaria parasite growth inhibition, primary screen, cell-based, HepG2, luciferase luminescence, HepG2 viability (AID 624349; in the data active = parasite load remaining mostly below about 12%, no sharp cut-off; inactive = mostly above about 10%;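 also: 100% = mean of DMSO negative control wells on the same plate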); conditions: P. berghei liver stage in HepG2, luciferase luminescence, concentration not given here; parasite load remaining: stronger effect = lower value; viability: measured here: HepG2 viability without parasites
# [13] = stronger effect = lower value, cell number ratio, induced over uninduced
# [14] = measured here: relative caspase fold change +Dox/-Dox
# [15] = measured here: total cells with miR-34 induction, stronger effect = lower value
# [16] = measured here: total cells without miR-34 induction
# [17] = MELAS cybrid survival, CellTiter-Glo 48 h, stronger effect = higher value
# [18] = Rieske KO mouse fibroblast survival, CellTiter-Glo 72 h
# [19] = at 0.000305 µM, OCI-C5x cells, with rucaparib 10 µM, 100% = cells with rucaparib alone
# [20] = at 0.000305 µM, OCI-C5x cells, without rucaparib
# [21] = at 0.000305 µM, OCI-P5x cells, with rucaparib 20 µM, 100% = cells with rucaparib alone
# [22] = at 0.000305 µM, OCI-P5x cells, without rucaparib
# [23] = at 0.00122 µM, OCI-C5x cells, with rucaparib 10 µM, 100% = cells with rucaparib alone
# [24] = at 0.00122 µM, OCI-C5x cells, without rucaparib
# [25] = at 0.00122 µM, OCI-P5x cells, with rucaparib 20 µM, 100% = cells with rucaparib alone
# [26] = at 0.00122 µM, OCI-P5x cells, without rucaparib
# [27] = at 0.00488 µM, OCI-C5x cells, with rucaparib 10 µM, 100% = cells with rucaparib alone
# [28] = at 0.00488 µM, OCI-C5x cells, without rucaparib
# [29] = at 0.00488 µM, OCI-P5x cells, with rucaparib 20 µM, 100% = cells with rucaparib alone
# [30] = at 0.00488 µM, OCI-P5x cells, without rucaparib
# [31] = at 0.0195 µM, OCI-C5x cells, with rucaparib 10 µM, 100% = cells with rucaparib alone
# [32] = at 0.0195 µM, OCI-C5x cells, without rucaparib
# [33] = at 0.0195 µM, OCI-P5x cells, with rucaparib 20 µM, 100% = cells with rucaparib alone
# [34] = at 0.0195 µM, OCI-P5x cells, without rucaparib
# [35] = at 0.0781 µM, OCI-C5x cells, with rucaparib 10 µM, 100% = cells with rucaparib alone
# [36] = at 0.0781 µM, OCI-C5x cells, without rucaparib
# [37] = at 0.0781 µM, OCI-P5x cells, with rucaparib 20 µM, 100% = cells with rucaparib alone
# [38] = at 0.0781 µM, OCI-P5x cells, without rucaparib
# [39] = at 0.313 µM, OCI-C5x cells, with rucaparib 10 µM, 100% = cells with rucaparib alone
# [40] = at 0.313 µM, OCI-C5x cells, without rucaparib
# [41] = at 0.313 µM, OCI-P5x cells, with rucaparib 20 µM, 100% = cells with rucaparib alone
# [42] = at 0.313 µM, OCI-P5x cells, without rucaparib
# [43] = at 1.25 µM, OCI-C5x cells, with rucaparib 10 µM, 100% = cells with rucaparib alone
# [44] = at 1.25 µM, OCI-C5x cells, without rucaparib
# [45] = at 1.25 µM, OCI-P5x cells, with rucaparib 20 µM, 100% = cells with rucaparib alone
# [46] = at 1.25 µM, OCI-P5x cells, without rucaparib
# [47] = at 5 µM, OCI-C5x cells, with rucaparib 10 µM, 100% = cells with rucaparib alone
# [48] = at 5 µM, OCI-C5x cells, without rucaparib
# [49] = at 5 µM, OCI-P5x cells, with rucaparib 20 µM, 100% = cells with rucaparib alone
# [50] = at 5 µM, OCI-P5x cells, without rucaparib
smiles,measurement,setting,value
CC(C)(C)Cn1c(N)nc2ccc(-c3[nH]c(C(C)(C)C)nc3-c3ccc(F)cc3)nc21,AC50,[1],26.4 µM (active)
same,AC50,[2],26.3 µM (active)
same,AC50,[3],20.9 µM (active)
same,AC50,[4],20.9 µM (active)
same,fold change,[5]; [13],0.962 (inactive)
same,fold change,[5]; [14],0.864
same,cell count,[5]; [15],5480
same,cell count,[5]; [16],5700
same,z-score,[6]; [17],-0.234 (inactive)
same,z-score,[6]; [18],0.553
same,viability,[7]; [19],114% (inactive)
same,viability,[7]; [20],115% (inactive)
same,viability,[7]; [21],99.8% (active)
same,viability,[7]; [22],104% (inactive)
same,viability,[7]; [23],112% (inactive)
same,viability,[7]; [24],110% (inactive)
same,viability,[7]; [25],101% (inactive)
same,viability,[7]; [26],107% (inactive)
same,viability,[7]; [27],110% (inactive)
same,viability,[7]; [28],121% (inactive)
same,viability,[7]; [29],108% (inactive)
same,viability,[7]; [30],110% (inactive)
same,viability,[7]; [31],103% (inactive)
same,viability,[7]; [32],112% (inactive)
same,viability,[7]; [33],103% (inactive)
same,viability,[7]; [34],107% (inactive)
same,viability,[7]; [35],96.9% (active)
same,viability,[7]; [36],117% (inactive)
same,viability,[7]; [37],101% (inactive)
same,viability,[7]; [38],109% (inactive)
same,viability,[7]; [39],94.5% (active)
same,viability,[7]; [40],121% (inactive)
same,viability,[7]; [41],103% (inactive)
same,viability,[7]; [42],105% (inactive)
same,viability,[7]; [43],108% (inactive)
same,viability,[7]; [44],140% (inactive)
same,viability,[7]; [45],99.8% (active)
same,viability,[7]; [46],104% (inactive)
same,viability,[7]; [47],175% (inactive)
same,viability,[7]; [48],175% (inactive)
same,viability,[7]; [49],90.5% (active)
same,viability,[7]; [50],92.5% (active)
CC(C)N(CCCNC(=O)Nc1ccc(C(C)(C)C)cc1)C[C@H]1O[C@@H](n2cc(Br)c3c(N)ncnc32)[C@H](O)[C@@H]1O,AC50,[1],14.8 µM (active)
same,IC50,[8],23.5 µM (active)
CON(C)C(=O)N1N=C(c2cc(F)ccc2F)S[C@]1(CCCN)c1ccccc1,outcome,[1],inactive
same,outcome,[3],inactive
CNc1nc(-c2ccc3c(N)n[nH]c3c2)cc(N2C[C@@H](C(=O)NC3CCCCC3)CC[C@H]2C)n1,AC50,[1],20.9 µM (active)
same,AC50,[9],18.6 µM (active)
same,AC50,[2],6.61 µM (active)
same,AC50,[4],14.8 µM (active)
same,viability,[7]; [19],103% (inactive)
same,viability,[7]; [20],113% (inactive)
same,viability,[7]; [21],103% (inactive)
same,viability,[7]; [22],106% (inactive)
same,viability,[7]; [23],124% (inactive)
same,viability,[7]; [24],115% (inactive)
same,viability,[7]; [25],97.7% (active)
same,viability,[7]; [26],102% (inactive)
same,viability,[7]; [27],116% (inactive)
same,viability,[7]; [28],111% (inactive)
same,viability,[7]; [29],100% (inactive)
same,viability,[7]; [30],104% (inactive)
same,viability,[7]; [31],119% (inactive)
same,viability,[7]; [32],115% (inactive)
same,viability,[7]; [33],92.7% (active)
same,viability,[7]; [34],96.7% (active)
same,viability,[7]; [35],117% (inactive)
same,viability,[7]; [36],120% (inactive)
same,viability,[7]; [37],102% (inactive)
same,viability,[7]; [38],98.2% (active)
same,viability,[7]; [39],107% (inactive)
same,viability,[7]; [40],113% (inactive)
same,viability,[7]; [41],91% (active)
same,viability,[7]; [42],91.1% (active)
same,viability,[7]; [43],112% (inactive)
same,viability,[7]; [44],122% (inactive)
same,viability,[7]; [45],90% (active)
same,viability,[7]; [46],93.4% (active)
same,viability,[7]; [47],67.5% (active)
same,viability,[7]; [48],155% (inactive)
same,viability,[7]; [49],22.3% (active)
same,viability,[7]; [50],84.2% (active)
NC(=O)c1cccc2[nH]c(-c3ccc([C@H]4CCCN4)cc3F)nc12,outcome,[1],inactive
same,outcome,[3],inactive
same,outcome,[8],inactive
N#Cc1ccc(Oc2ccc3c(c2)COB3O)cc1,outcome,[1],inactive
same,outcome,[9],inactive
same,outcome,[2],inactive
same,outcome,[3],inactive
same,outcome,[8],inactive
COC[C@H](c1ccc(C(F)(F)F)cc1)N1CCN(C2(C)CCN(C(=O)c3c(C)ncnc3C)CC2)C[C@H]1C,AC50,[1],11.8 µM (active)
same,outcome,[3],inactive
Cc1c(C(=O)Nc2ccc(N3C[C@@H](C)O[C@@H](C)C3)nc2)cccc1-c1ccc(OC(F)(F)F)cc1,AC50,[1],20.9 µM (active)
same,AC50,[2],20.9 µM (active)
same,AC50,[4],23.5 µM (active)
same,SSMD,[10],-6.97
same,cell count,[10],6140
same,plate-normalised HSF1 focus index,[10],0.637 (inactive)
CO/N=C(/C(=O)N[C@@H]1C(=O)N2C(C(=O)O)=C(CSC(=O)c3ccco3)CS[C@H]12)c1csc(N)n1,AC50,[1],23.5 µM (active)
same,remaining NAD,[11],10 nM (inactive)
NC(=O)c1cccc(-c2cc(Nc3ccc(OC(F)(F)F)cc3)ncn2)c1,parasite load remaining,[12],33% (inactive)
same,viability,[12],100%
same,outcome,[3],inactive
same,fold change,[5]; [13],0.899 (inactive)
same,fold change,[5]; [14],1.65
same,cell count,[5]; [15],7160
same,cell count,[5]; [16],7960
same,z-score,[6]; [17],-0.11 (inactive)
same,z-score,[6]; [18],-0.362
C=CC(=O)Nc1cccc(Sc2nc(Nc3ccc(N4CCN(C)CC4)cc3)ncc2Cl)c1,fold change,[5]; [13],0.881 (inactive)
same,fold change,[5]; [14],1.05
same,cell count,[5]; [15],4990
same,cell count,[5]; [16],5660
same,z-score,[6]; [17],-0.417 (inactive)
same,z-score,[6]; [18],0.935
COc1cccc(-c2ccc(NC(=O)C3=C(C(=O)O)CCC3)c(F)c2)c1,outcome,[9],inactive
same,outcome,[2],inactive
same,outcome,[8],inactive
Cc1cc(C)cc(Oc2ccc(CNC(=O)[C@H](C)N)cc2C)c1,AC50,[9],26.3 µM (active)
same,AC50,[2],18.6 µM (active)
same,outcome,[8],inactive
CCN(CCCOc1ccc2c(Nc3cc(CC(=O)Nc4cccc(F)c4)[nH]n3)ncnc2c1)CCOP(=O)(O)O,outcome,[9],inactive
same,AC50,[2],1.18 µM (active)
same,outcome,[8],inactive
CCCS(=O)(=O)Nc1ccc(F)c(C(=O)c2c[nH]c3ncc(Cl)cc23)c1F,outcome,[9],inactive
same,outcome,[3],inactive
same,outcome,[8],inactive
same,fold change,[5]; [13],0.766 (inactive)
same,fold change,[5]; [14],1.15
same,cell count,[5]; [15],4220
same,cell count,[5]; [16],5520
same,z-score,[6]; [17],-0.49 (inactive)
same,z-score,[6]; [18],0.575
c1cn2cc(-c3ccc4cn[nH]c4c3)nc(Nc3ccc(N4CCOCC4)cc3)c2n1,AC50,[9],11.8 µM (active)
same,AC50,[2],6.61 µM (active)
same,AC50,[4],14.8 µM (active)
same,outcome,[8],inactive
same,fold change,[5]; [13],0.776 (inactive)
same,fold change,[5]; [14],0.455
same,cell count,[5]; [15],4570
same,cell count,[5]; [16],5880
same,z-score,[6]; [17],1.34 (inactive)
same,z-score,[6]; [18],0.233
C=CCN(/C=C1\C(=O)O[C@@H](COC)[C@]2(C)C1=C(O)C(=O)C1=C2[C@@H](OC(C)=O)C[C@]2(C)C(=O)CC[C@H]12)CC=C,AC50,[9],16.6 µM (active)
same,AC50,[2],9.34 µM (active)
same,outcome,[8],inactive
